Source: PubChem BioAssay
BAZ2B inh – blocks human BAZ2B; AlphaScreen BAZ2B-H3K14Ac peptide displacement; Potency, µM (highest dose often 114 µM), for inactives: at the highest dose activity change, negative = inhibition, most hits filed as inhibitors; actives 4.4% (n = 360,000); AID 504333; further: on the % scale 0 is the no-effect control and ±100 the full control effect; nearly all actives have a fitted effect of over 60% in size
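Multi-concentration screen (max 110 uM) measuring displacement of acetylated histone H3 peptide from BAZ2B by AlphaScreen, using 50 nM protein, 50 nM peptide and 10 ug/mL streptavidin donor plus Ni-chelate acceptor beads.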
GLS inh – glutaminase GLS (human) inhibition | O94925 | GLS enzymatic activity, qHTS titration | Potency, µM (series often up to 45.5 µM), for the others: at the highest dose activity change, negative = inhibition, most hits filed as inhibitors | actives 0.21% (n = 410,000) | AID 624170; further: on the % scale 0 is the no-effect control and ±100 the full control effect
Target sequence (O94925 whole entry, looked up): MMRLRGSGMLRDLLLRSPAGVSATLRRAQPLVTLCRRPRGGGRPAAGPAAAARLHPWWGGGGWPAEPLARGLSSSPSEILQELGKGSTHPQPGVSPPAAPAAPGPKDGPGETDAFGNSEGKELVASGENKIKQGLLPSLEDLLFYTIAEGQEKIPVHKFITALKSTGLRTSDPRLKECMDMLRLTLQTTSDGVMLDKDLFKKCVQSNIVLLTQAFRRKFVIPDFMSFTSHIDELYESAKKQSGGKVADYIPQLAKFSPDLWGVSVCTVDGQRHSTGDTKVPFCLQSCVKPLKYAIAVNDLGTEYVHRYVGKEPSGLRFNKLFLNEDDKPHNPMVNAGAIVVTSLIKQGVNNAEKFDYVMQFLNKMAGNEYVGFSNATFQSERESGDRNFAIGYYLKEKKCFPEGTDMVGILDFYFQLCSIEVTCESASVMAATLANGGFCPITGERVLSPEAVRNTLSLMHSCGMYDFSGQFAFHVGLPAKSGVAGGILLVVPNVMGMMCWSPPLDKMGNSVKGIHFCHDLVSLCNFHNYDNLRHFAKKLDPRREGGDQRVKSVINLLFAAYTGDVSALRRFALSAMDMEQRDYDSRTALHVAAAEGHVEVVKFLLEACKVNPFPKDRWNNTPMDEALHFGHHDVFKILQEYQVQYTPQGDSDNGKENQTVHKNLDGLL
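hKGA; 45 mM KH2PO4 pH 8.2 + 0.02% Tween-20; cpd via pin tool; 1 mM Gln soln; GluOx/HRP/Amplex Red; RT 30 min; fluor. t0 & final.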
JMJD2A Tudor inh – blocks the human JMJD2A Tudor domain. Potency, µM (doses to about 114 µM), inactives show at the top dose activity change, negative = inhibition, actives largely listed as inhibitors. AlphaScreen JMJD2A-Tudor / H3K4me3 peptide binding. actives 4.4% (n = 390,000). O75164; further: on the % scale 0 is the no-effect control and ±100 the full control effect; nearly all actives have a fitted effect of over 50% in size
HP1b chromo inh – inhibitors of HP1-beta chromodomain binding to methylated histone tails. P83916. AlphaScreen HP1-beta / biotin-H3K9me3 peptide binding. Potency, µM (top dose mostly 114 µM), for inactives: top-dose activity change, negative = inhibition, actives largely listed as inhibitors. actives 0.56% (n = 390,000). AID 540317; further: nearly all actives have a fitted effect of over 70% in size
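AlphaScreen: HP1-beta (50 nM) preformed 30 min with biotin-H3(1-18)K9me3 peptide (50 nM) in PBS pH 7.4, 0.01% Tween-20. Compound added for 30 min at RT, then streptavidin donor/nickel chelate acceptor beads (10 ug/mL) for 30 min.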
G9a block – G9a (human) methyltransferase inhibition; Q96KQ7; G9a H3K9 monomethylation, AlphaScreen, 2 h; Potency, µM (highest dose often 102 µM), inactives show top-dose activity, negative = inhibition, most hits filed as inhibitors; actives 8.8% (n = 350,000); AID 504332; further: on the % scale 0 is the no-effect control and ±100 the full control effect; nearly all actives have a fitted effect of over 75% in size
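Readings reflect AlphaScreen signal from monomethyl-H3K9 antibody detection. HMT at 20 nM; substrate b-H3K9 500 nM; cofactor SAM 20 uM; 2 h RT reaction; compounds tested as titrations in qHTS with 15 min preincubation.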
The depositor's hits bear a star; ? = inconclusive; nt = not tested or not shown; [ ] = another dose, or the depositor's remark. Only some compounds are listed: those with a hit (about 10% of all), similar ones and a draw of the others. The call rests on the fitted dose curve; in most records, active means well fitted curve in the direction sought with a large enough effect; inconclusive means small, poorly fitted or top-dose-only effect, or another doubt; inactive means no such curve, though single readings can be large; an effect the other way counts as inactive or inconclusive. Potency means the concentration at half of the fitted maximal effect.

SMILES	BAZ2B inh	GLS inh	JMJD2A Tudor inh	HP1b chromo inh	G9a block
COc1cccc(CNS(=O)(=O)c2ccccc2Br)c1OC	nt	23%	79µM*	32%	nt
COc1ccc(CCCc2n[nH]c(=S)o2)cc1	?	11%	-12%	29%	?
Cc1cc(C)cc(NC(=O)CCc2nnc3n(CC(C)C)c(=O)c4ccccc4n23)c1	3%	-1%	-9%	30%	1%[59 µM]
CCOc1ccccc1C(=O)Nc1cc2c(cc1N1CCCC1)n(CC)c(=O)n2CC	18µM*	15%	50µM*	-24%[57 µM]	45µM*
CCOc1ccc(OCCC(=O)OCC(=O)Nc2ccc3c(c2)OCO3)cc1	-38%	0%	-35%	-20%	45µM*
O=[N+]([O-])c1ccccc1Nc1cccc(F)c1	nt	6%	45µM*	?	nt
COc1ccc(NC(=S)NNC(=O)c2nnn(-c3ccccc3)c2C)cc1	-32%	-6%	-25%	11%	11µM*
Cc1ccc(NC(=O)C2CC(=O)n3ncnc3N2)cc1C (stereo unspecified)	-27%	0%	2%	38%	56µM*
CCOC(=O)c1cc2c(=O)n3ccccc3nc2n(CCCOC)c1=NC(=O)c1cccnc1	10%	nt	nt	nt	10µM*
Cc1sc2ncn(CC(=O)N3CCN(c4ccccc4)CC3)c(=O)c2c1S(=O)(=O)N1CCC(C)CC1	-17%	16%	-28%	5%	-47%[59 µM]
C=CCn1c(-c2csc3c2CCC(C)C3)n[nH]c1=S (stereo unspecified)	-35%	11%	?	6%	1.4µM*
CCCc1cc(=O)[nH]c(SCC(=O)N2CCN(c3ccccc3)CC2)n1	-19%	-7%	-7%	28%	3%[59 µM]
Cc1cc(NC(=O)C(C)C)ncc1NC(=O)c1ccccn1	50µM*	9%	-15%	-7%	18µM*
CCOc1ccc(-c2nc(Cn3ccn4nc(-c5ccc(OCC)c(Cl)c5)cc4c3=O)c(C)o2)cc1	1%	-3%	-13%	31%	12%[59 µM]
O=C(NCCCN1CCc2ccccc2C1)C1CCN(c2nnc(-n3cccc3)s2)CC1	-35%	-1%	?	22%	50µM*
O=C1CC(c2ccncc2)c2cc3c(cc2N1)OCCO3 (stereo unspecified)	-19%	7%	2%	19%	-12%[12.7 µM]
Cc1ccc(CNC(=O)C2c3ccccc3C(=O)N3CCc4ccccc4C23)o1 (stereo unspecified)	?	3%	-20%	-1%	32µM*
COc1cccc(NC(=O)c2cc(-c3ccc(C)o3)nc3ccccc23)c1	?	-4%	56µM*	1%	8.9µM*
O=C(Cc1ccc(NS(=O)(=O)c2ccc(F)cc2)cc1)NCc1cccnc1	5%	?	4%	18%	-14%
CCOC(=O)c1ccc(NC(=O)c2ccc(NC(=O)c3ccccc3)cc2)cc1	0%	-2%	-2%	7%	17%
COc1ccc(C2=C(C)C(=NCCCN3CCN(c4cc(Cl)ccc4C)CC3)NS2(=O)=O)cc1	-13%	3%	-13%	0%	-30%[59 µM]
COc1ccc(C(=O)N[C@H](C(=O)Nc2ccc(S(=O)(=O)N3CCOCC3)cc2)C(C)C)cc1	-25%	-10%	-3%[11.4 µM]	44%	7%
CC(C)Cc1nc2ccc(N)cc2[nH]1	-35%	?	22µM*	19%	?
CCN(CC)c1ccc(SS(=O)(=O)O)cc1	?	36%	56µM*	-22%	5µM*
Cc1cc(Cl)c(OCCOCCN2CCCC(C)C2)c(Br)c1 (stereo unspecified)	56µM*	-14%	?	6%	16µM*
SMILES	BAZ2B inh	GLS inh	JMJD2A Tudor inh	HP1b chromo inh	G9a block
CCC(=O)Nc1ccc(C(=O)CSc2nnc(-c3ccc(O)cc3)n2CC2CCCO2)cc1 (stereo unspecified)	?	-5%	?	1%	45µM*
CC(=O)N1CCN(CC(=O)Nc2ccc(Cl)c(S(=O)(=O)N(C)C)c2)CC1	-1%	10%	-22%	34%	13%[59 µM]
COc1ccccc1-n1nnnc1SCC(=O)NC1CC1	-1%	?	-14%	28%	9%
Nc1cc(S(=O)(=O)O)cc2ccc(S(=O)(=O)O)cc12	nt	-16%	-11%	-22%	nt
O=C(CNC(=O)Cc1ccccc1)N=Nc1c(O)[nH]c2ccccc12	-3%	-7%	-7%	26%	-14%
COc1ccc(-c2nn(C)c3sc(C(=O)NCc4ccco4)cc23)cc1OC	7%	-5%	-5%[11.4 µM]	-18%	-12%[59 µM]
O=C(COc1ccc(C(=S)N2CCOCC2)cc1Cl)Nc1ccccc1Cl	3%	4%	2%	-24%	7.1µM*
O=S(=O)(c1ccccc1)N1CCN(Cc2cccc(Cl)c2)CC1	32µM*	-9%	8.9µM*	-54%	?
COc1cc(C2NC(=O)C(C#N)=C(S)N2c2ccc(C)cc2)ccc1OC(C)C (stereo unspecified)	-35%	28%	-16%	24%	?
CCN(CC)CCCNC1=C(Cl)C(=O)c2ccccc2C1=O	-26%	0%	-30%	-15%	?
CCN(CCN(C)C)C(=O)c1ccc2c(c1NCCO)C(=O)c1ccccc1C2=O	50µM*	-23%	-28%	?	16µM*
CCC(C)NC(=O)Nc1ccc(Br)cc1 (stereo unspecified)	-13%	0%	-1%	40%	-2%
Nc1ccc2nc(C3CCCCC3)[nH]c2c1	56µM*	?	-17%	13%	?
Cc1ccc(C)c(NC(=O)N(C)CCc2c(C)nn(C)c2C)c1	-4%	-8%	-11%	25%	1%[12.7 µM]
COc1ccc(NS(=O)(=O)c2ccc3oc(SC)nc3c2)cc1	-1%	18%	-8%	?	40µM*
CN(C)C(=S)Nc1ccc(N2CCOCC2)cc1	-1%	38%	-4%	47%	nt
CN(CCOc1ccc(Cl)cc1)C(=O)CNS(=O)(=O)c1ccc(N(C)C)c([N+](=O)[O-])c1	?	1%	?	-13%	40µM*
CCOC(=O)c1cc(S(=O)(=O)Nc2ccccc2)[nH]n1	79µM*	-2%	?	17%[57 µM]	10µM*
Cc1cc(OCCCSc2nc(-c3ccc(C(C)(C)C)cc3)nc3cc(=O)[nH]n23)ccc1Cl	28µM*	-20%	32µM*	?	-1%[59 µM]
Cc1c(/C(O)=C2\C(=O)C(=O)N(CCN(C)C)C2c2cccs2)cnn1-c1ccccc1 (stereo unspecified)	-24%	-1%	-7%[11.4 µM]	9%	20µM*
O=C1NCCCC2c3c(cc(Br)c(O)c3Br)OC12N1CCOCC1 (stereo unspecified)	nt	-13%	?	-30%	?
CC(C)(C)C(=O)COC(=O)c1ccccc1O	4%	3%	24%	53%	1%[59 µM]
